PfM18AAP inh: PfM18AAP inhibitors, malaria aminopeptidase, primary screen, biochemical, QFRET, recombinant enzyme. M18 aspartyl aminopeptidase (Plasmodium falciparum 3D7). H-Glu-NHMec fluorogenic cleavage. inhibition, % at 7.35 µM. hit rate 1.2% among 290,000. AID 1822, 2009;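 active means inhibition above the campaign mean inhibition over all tested compounds plus 3 SD, cut at about 28% in these data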;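 further: 0% = plate median of test compound wells and 100% = 2 mM ZnCl2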
MBD2 DNA inh: inhibitors of MBD2 binding to methylated DNA, primary screen, biochemical, TR-FRET, DNA-binding domain, human; MBD2 binding to methylated oligonucleotide; hit rate 0.31% among 370,000; inhibition, % at 4.4 µM; in the data active means inhibition above about 13%
Target sequence (Q9UBB5 whole entry, looked up, the tested form may be a part): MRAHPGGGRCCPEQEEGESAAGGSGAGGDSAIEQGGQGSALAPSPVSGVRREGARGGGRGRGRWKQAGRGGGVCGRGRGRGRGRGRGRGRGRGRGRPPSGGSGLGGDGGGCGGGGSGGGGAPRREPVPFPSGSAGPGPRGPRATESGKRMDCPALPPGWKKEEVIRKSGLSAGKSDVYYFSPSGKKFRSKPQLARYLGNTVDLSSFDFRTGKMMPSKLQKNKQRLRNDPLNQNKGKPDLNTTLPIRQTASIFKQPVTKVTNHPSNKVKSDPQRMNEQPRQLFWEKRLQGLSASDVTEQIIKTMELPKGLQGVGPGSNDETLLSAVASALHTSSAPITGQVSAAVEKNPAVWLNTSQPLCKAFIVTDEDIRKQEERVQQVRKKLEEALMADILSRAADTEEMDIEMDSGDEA
PfGluPho inh: PfG6PD enzyme inhibitors, primary screen, biochemical, fluorescence intensity, uHTS; PfGluPho enzyme, NADPH resazurin-diaphorase fluorescence; inhibition, % at 20 µM; hit rate 0.78% among 350,000; AID 504690, 2011;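 active means inhibition reaching at least a set limit at 20 µM in the primary screen, cut at about 59% in these data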;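 further: 0% = DMSO wells with substrate and 100% = DMSO wells lacking glucose-6-phosphate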
UHRF1 binding: UHRF1 methylated DNA binding inhibitors, primary screen, counter-screen for MBD2 inhibitor project, biochemical, TR-FRET, human UHRF1, single concentration; hit rate 0.75% among 370,000; inhibition, % at 4.4 µM; E3 ubiquitin-protein ligase UHRF1 (Homo sapiens), Q96T88; UHRF1 binding to methylated oligo; AID 687016, 2013;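 further: UHRF1 SRA domain binding a hemimethylated CpG hairpin DNA probe; 0% = median of test compound wells and 100% = reference inhibitor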
PRMT1 inh: PRMT1 methyltransferase inhibitors, primary screen, biochemical, fluorescence polarization; Protein arginine N-methyltransferase 1 (Homo sapiens), Q99873; recombinant PRMT1, activity-based probe fluorescence polarization; inhibition, % at 2.79 µM; hit rate 1.3% among 370,000; AID 652257, 2013;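 active means inhibition above about 21% made by adding two undisclosed values, limit read from the data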
UHRF1 DNA bind: UHRF1 methylated DNA binding inhibitors, counter-screen for MBD2 inhibitor project, biochemical, TR-FRET, human UHRF1; inhibition, % at 4.4 µM; UHRF1 binding to methylated oligonucleotide; hit rate 25% among 1,000; shares compounds with MBD2 DNA inh;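 further: UHRF1 SRA domain binding a labeled hemimethylated CpG hairpin DNA; 0% = vehicle only and 100% = reference inhibitor with vehicle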
MBD2 confirm: inhibitors of MBD2 binding to methylated DNA, confirmation, biochemical, TR-FRET, DNA-binding domain, human; AID 720531, 2013; hit rate 26% among 1,000; TR-FRET MBD2-DBD binding to methylated oligonucleotide; shares compounds with MBD2 DNA inh; inhibition, % at 4.4 µM; in the data active means inhibition above about 14%
The depositor's hits bear a star; . = no result given. This is a sample that favours compounds with a hit; in the whole collection about 3.3% have one here. Unless noted, no stated cut-off is given here; in the data, active means inhibition above about 21%; inactive means the rest.

SMILES	PfM18AAP inh	MBD2 DNA inh	PfGluPho inh	UHRF1 binding	PRMT1 inh	UHRF1 DNA bind	MBD2 confirm
COc1cccc2nc3c(C(=O)NCCN(C)C)cccc3cc12	.	19*	4	-12	7	-5	30*
O=C(N/N=C1/CC2C=CCC12)c1ccco1 (stereo not drawn)	0	1	-9	-4	-1	.	.
CCOC(=O)C1CCCN(C(=O)c2ccc(C(F)(F)F)nc2C)CC1 (stereo not drawn)	.	3	.	-1	-1	.	.
S=C(SCc1cc(Cl)cc2c1OCOC2)N1CCSCC1	.	4	.	2	1	.	.
O=C(COC(=O)c1c[nH]c2ccccc12)Nc1cccc(F)c1	.	-6	10	1	-8	.	.
O=C(Cn1cc(COc2ccccc2C(F)(F)F)nn1)c1ccc(O)cc1	.	15*	-3	22*	8	11	9
C=CCn1c(=O)c2c(nc3n2CCCN3Cc2ccccc2)n(C)c1=O	5	15*	-9	25*	-6	5	2
COC(=O)c1ccc(OC)c(CSc2nnc(COc3ccc(Cl)cc3)o2)c1	-2	14*	7	0	-1	7	4
O=C(COC(=O)/C=C/c1ccco1)Nc1ncc(C(F)(F)F)cc1Cl	9	14*	1	55*	18	27*	9
NC(Cc1ccccc1)c1csc(NC(=O)c2cccc(OC(F)(F)F)c2)n1 (stereo not drawn)	.	-4	.	1	5	.	.
CC1(C)CCCN(C(=O)c2coc(=O)c(Br)c2)C1	-5	18*	-11	62*	7	101*	65*
FC(F)Sc1nc2ccccc2[nH]1	-6	40*	11	0	3	9	6
CCOC(=O)[C@]12CCCC=C1N(CCc1ccc(Cl)cc1)C(=O)[C@@H]2CC(=O)NCCC(C)C	.	-7	.	0	2	.	.
Cc1ccc(NC(=O)N2CCCC2C(=O)NCc2ccc(Cl)cc2)cc1 (stereo not drawn)	1	3	-7	6	-3	.	.
COc1cc2c(cc1OC)-c1c(OC)c(OC)cc3ccnc(c13)C2=O	4	33*	31	37*	4	53*	46*
Nc1nc(SCC(=O)Nc2ccc([N+](=O)[O-])cc2Br)n[nH]1	-3	-3	-3	-5	-3	.	.
COc1ccccc1NC(=O)N1CCC(c2nc3cc(C)c(C)cc3[nH]2)CC1	-2	13*	-12	18	3	6	2
COc1cc(NC(=O)C2CCCO2)c(OC)cc1NC(=O)c1ccccc1 (stereo not drawn)	4	19*	-1	-2	2	6	1
CC(C)(C)CN1CCC(Oc2cccc(C(=O)N3CCC[C@H]3CO)c2)CC1	-2	-1	-6	2	3	.	.
COC(=O)c1ccc2nc(-c3ccc(F)cc3)c(Cc3ccc(OC)cc3C)n2c1	.	9	.	21	3	.	.
CC1(C)O[C@@H]2[C@H](O1)[C@@H](CO)O[C@H]2n1cnc2c(N)ncnc21	.	1	0	-3	-3	.	.
Cc1ccc(S(=O)(=O)N2[C@@H](c3ccc(Br)cc3)C(C(=O)O)=C[C@H]2C(C)(C)C)cc1	.	1	-20	0	-2	.	.
C[C@H]1[C@@H](O)CC[C@@]23CCCN2C(=O)CCC[C@@H]13	.	-6	.	0	-3	.	.
CCN(CC(=O)Nc1c(F)cccc1F)C(=O)/C=C/c1ccc2ccccc2n1	.	30*	-2	64*	5	66*	58*
COc1ccc(NC(=O)[C@@H]2CC=C[C@@H]3CCN(C4CCCCC4)C(=O)[C@@H]32)cc1	.	64*	-1	-2	0	7	1
SMILES	PfM18AAP inh	MBD2 DNA inh	PfGluPho inh	UHRF1 binding	PRMT1 inh	UHRF1 DNA bind	MBD2 confirm
COC(=O)C[C@@H]1CC[C@@H](NC(=O)C2CCC2)[C@@H](CO)O1	.	21*	.	23*	4	9	4
O=S(=O)(Nc1nc2ccccc2nc1Cl)c1ccc(Cl)cc1	-4	2	-11	-4	-1	.	.
CCOCC(=O)Nc1c(C(=O)OCC)oc2ccccc12	-16	0	-5	-3	-1	.	.
COC(=O)[C@]12C[C@H](CC(=O)NCC34CC5CC(CC(C5)C3)C4)C(=O)N(CCC3=CCCCC3)C1=C[C@H](C(C)(C)C)O[C@@H]2C	.	3	.	1	-5	.	.
CCOC(=O)[C@H]1[C@H]2COc3ccccc3[C@@H]2N2C(=O)c3ccccc3NC(=O)[C@@]12C	.	18*	-11	20	3	7	3
Cc1ccc2nc(-c3cccc(Cl)c3)c(Cc3ccsc3)n2c1	.	13*	.	20	4	9	5
C[C@@H]1CCC2[C@](C)(CO)[C@@H](O)CC[C@]2(C)[C@@]12CCC(CO)(CCO)O2 (stereo partly drawn)	11	25*	-4	2	4	9	2
CCOC(=O)c1ccc(-n2ccnc2)c(NC(=O)c2ccc(Cl)cc2)c1	-9	2	-7	1	-3	.	.
CCCc1nc2ccc(C)cn2c1Cc1ccsc1	.	16*	.	22*	9	10	7
O=C(CNc1ccccc1Cl)N/N=C1\CCCc2ccccc21	-12	23*	-13	2	6	4	1
Cn1c(=O)cc(OCCCC(=O)Nc2cc(C(F)(F)F)ccn2)c2ccccc21	.	-3	.	0	2	.	.
CCOC(=O)C1=C(C)NC(C)=C(C(=O)OCC)C1C(=O)OCC(=O)NCc1ccco1	.	1	1	2	-2	.	.
CCOC(=O)c1c2ccc(OCC(=O)N/N=C/c3ccc(C)cc3)cc2n2ccccc12	1	3	26	4	-1	.	.
CC(=O)c1ccc([C@H](O)[C@H](C)C(=O)N(C)c2ccccc2)cc1	.	-4	.	-3	-2	.	.
CCCn1c(N)c(N2CCCCC2)c(=O)n(CC(=O)Nc2ccc(OC(F)(F)F)cc2)c1=O	1	18*	-16	24*	5	15	2
Cc1ccc(S(=O)(=O)Nc2ccccc2N=Cc2c(F)c(F)c(F)c(F)c2F)cc1	.	14*	15	-1	2	5	2
O=C(NNC(=O)C1CCCCC1)c1ccco1	-1	-1	-4	2	-2	.	.
CC(=O)c1ccc(OC2(C)CCN(Cc3cc4ccccc4[nH]3)C2)cc1 (stereo not drawn)	.	13*	.	9	5	5	2
c1ccc(CCn2nnc(-c3ccc(N4CCOCC4)cc3)n2)cc1	.	-3	.	2	-7	.	.
CC(=O)Nc1ccc(-c2csc(NNC(=O)c3ccc(C)cc3)n2)cc1	19	-4	6	-1	5	.	.

High-throughput results from PubChem.
